Tau fluor cs – counter-screen for tau fibril formation inhibitors | tau K18 P301L Alexa594 fluorescence, heparin fibrillization | Potency, µM (top dose mostly 57.7 µM), for inactives: top-dose activity change, negative = decrease | hit rate 0.93% among 280,000; further: nearly all actives have a fitted effect of over 55% in size
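Human tau K18 P301L (15 uM unlabeled, 0.24 uM Alexa 594-labeled) in 100 mM sodium acetate pH 7 with 20 uM heparin, 6 hr at 37 C. ThT 30 uM added, 1 hr ambient; Alexa 594 FP and total fluorescence read at 555/632 nm.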
Tau fibril ThT – tau fibrillization inhibition (ThT binding). P10636. recombinant tau K18 P301L (four-repeat tau fragment), heparin-induced fibrillization, ThT fluorescence. Potency, µM (titrated, usually from 57.4 µM), for the others: at the highest dose activity, negative = inhibition, most hits filed as inhibitors. hit rate 2.1% among 270,000; further: nearly all actives have a fitted effect of over 55% in size
Target sequence (P10636 561-689 P618L limits assumed): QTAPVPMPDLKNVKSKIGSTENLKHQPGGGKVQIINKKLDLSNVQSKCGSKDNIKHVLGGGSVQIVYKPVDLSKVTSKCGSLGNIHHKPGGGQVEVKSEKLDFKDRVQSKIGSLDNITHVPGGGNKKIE
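K18 P301L tau (15 uM + 0.24 uM Alexa 594-tagged), heparin 20 uM, NaOAc pH 7, 6 h 37 C; ThT 30 uM, 1 h RT, ex 450/em 510 nm.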
KDM4E inh – JMJD2E (human) inhibition. B2RXH2. JMJD2E catalytic domain, FDH-coupled NADH fluorescence (FDH is formaldehyde dehydrogenase). Potency, µM (highest dose often 57.1 µM), for the others: at the top dose activity change, negative = inhibition, hits mostly inhibitors. hit rate 1.6% among 230,000; active means well fitted inhibition curve with a large enough effect, not every such curve was filed as active; inconclusive means small, poorly fitted or top-dose-only effect, or another doubt; inactive means no such curve, though single readings can be large or run the other way;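 further: 0% = wells with enzyme and -100% = buffer wells without enzyme; nearly all actives have a fitted effect of over 50% in size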
Target sequence (B2RXH2 1-337 limits assumed): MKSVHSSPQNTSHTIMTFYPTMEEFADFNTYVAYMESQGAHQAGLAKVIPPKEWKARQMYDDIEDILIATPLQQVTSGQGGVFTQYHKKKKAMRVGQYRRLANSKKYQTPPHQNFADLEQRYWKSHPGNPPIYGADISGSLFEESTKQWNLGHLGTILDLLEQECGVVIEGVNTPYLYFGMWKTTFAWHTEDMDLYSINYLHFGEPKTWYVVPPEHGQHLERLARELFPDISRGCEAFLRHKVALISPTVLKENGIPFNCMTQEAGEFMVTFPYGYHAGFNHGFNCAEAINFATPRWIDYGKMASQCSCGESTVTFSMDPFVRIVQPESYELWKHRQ
ALDH1A1 inh – ALDH1A1 (human) enzyme inhibition; P00352; Purified ALDH1A1, NADH fluorescence, propionaldehyde substrate; Potency, µM (doses to about 75.3 µM), inactives show at the top dose activity, negative = inhibition, usual class: inhibitors; hit rate 7.3% among 220,000; AID 1030; active means well fitted inhibition curve with a large enough effect, not every such curve was filed as active; inconclusive means small, poorly fitted or top-dose-only effect, or another doubt; inactive means no such curve, though single readings can be large or run the other way;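 further: plate controls were no enzyme wells and a reference inhibitor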
HPGD inh – blocks human HPGD enzyme activity. P15428. purified HPGD, NADH fluorescence kinetic, PGE2 substrate. Potency, µM, for the others: at the top dose activity change, negative = inhibition, hits mostly inhibitors. hit rate 4.3% among 150,000. AID 894; active means well fitted inhibition curve with a large enough effect, not every such curve was filed as active; inconclusive means small, poorly fitted or top-dose-only effect, or another doubt; inactive means no such curve, though single readings can be large or run the other way
Target sequence (P15428 whole entry, looked up): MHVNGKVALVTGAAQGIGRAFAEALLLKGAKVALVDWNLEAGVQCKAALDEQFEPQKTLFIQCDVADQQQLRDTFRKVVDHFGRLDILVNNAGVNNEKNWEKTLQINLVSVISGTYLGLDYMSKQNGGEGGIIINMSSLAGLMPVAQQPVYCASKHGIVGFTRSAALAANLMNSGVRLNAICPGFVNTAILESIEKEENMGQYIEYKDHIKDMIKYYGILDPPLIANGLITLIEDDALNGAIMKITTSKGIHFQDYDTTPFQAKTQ
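20 nM HPGD preincubated 15 min at room temperature with compound in 50 mM Tris-HCl pH 8, 0.01% Tween 20. Started with 1 mM NAD+ and 30 uM prostaglandin E2; NADH fluorescence (360/450 nm) read 5 times over 30-s intervals, last minus first.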
Tau fibril FP – blocks human tau fibril formation measured by polarization; K18 P301L tau heparin fibrillization, Alexa594 FP, 6 h; Potency, µM (titrated, usually from 57.7 µM), for the others: at the top dose activity, negative = inhibition, hits mostly inhibitors; hit rate 0.39% among 280,000; AID 1468; further: nearly all actives have a fitted effect of over 55% in size
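Recombinant K18 P301L […], labeled with Alexa 594 at 0.24 uM over 15 uM unlabeled; heparin inducer 20 uM final; 37 C, 6 hr; FP endpoint.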
* = called active by the depositor; ? = inconclusive; nt = no result given; [ ] = remark or other dose. Hits are enriched below; roughly 9.9% of the tested compounds scored in any of these assays. Unless noted, the call rests on the fitted dose curve; in most records, active means well fitted curve in the direction sought with a large enough effect; inconclusive means small, poorly fitted or top-dose-only effect, or another doubt; inactive means no such curve, though single readings can be large; an effect the other way counts as inactive or inconclusive. Unless noted, on the % scale 0 is the no-effect control and ±100 the full control effect; potency means the concentration at half of the fitted maximal effect.

SMILES	Tau fluor cs	Tau fibril ThT	KDM4E inh	ALDH1A1 inh	HPGD inh	Tau fibril FP
CC1CCN(S(=O)(=O)c2nnc(NC(=O)c3cccc(Br)c3)s2)CC1	-15.7%	?	nt	nt	nt	2.3%
COc1cccc(C2C(C#N)=C(N)Oc3cc(C)n(Cc4ccco4)c(=O)c32)c1 (stereo not given)	-16.7%	?	5.9%	-14.7%	nt	1.5%
Cc1nc(C)c(/C(O)=C\c2nc3ccc([N+](=O)[O-])cc3oc2=O)o1	-7.7%	?	20µM*	nt	nt	1.0%
O=C(COC(=O)c1cc[n+]([O-])cc1)Nc1ccc([N+](=O)[O-])cc1	-3.0%	-17.0%	-5.0%	-3.0%	nt	-1.2%
CC(C)(c1ccccc1)c1ccc(OCCCN2CCNCC2)cc1	-1.2%	?	-9.9%	15.8µM*	nt	8.2%
CCn1c(SCc2ccc(Cl)cc2)nc2nc3c(cc2c1=O)CCCC3	1.0%	2.8%	0.5%	12.6µM*	-24.8%	-4.4%
O=C(NCCO)c1ccc2c(c1)S(=O)(=O)c1ccccc1C2=O	-7.9%	-8.5%	-1.1%	?	?	6.2%
CC(=O)NCC(=O)OC(C(=O)c1ccccc1)c1ccc(Cl)cc1 (stereo not given)	-6.1%	-3.2%	-4.9%	2.0%	-18.6%	-9.1%
C/C(=N/S(=O)(=O)c1ccc(Cl)c(Cl)c1)OCC(C)(C)C	nt	nt	nt	5.2%[13.5 µM]	-5.9%	nt
COc1ccc2sc(/C=C/c3ccccc3O)[n+](C)c2c1	15.8µM*[fluorescent]	?	-12.9%	-13.1%	nt	12.5%
N#CC1=C(N2CCCCC2)c2cc3c(n2C1=O)CCCC3	-12.4%	?	1.6%	8.91µM*	25.1µM*	10.4%
CCN(CC)c1ccc(/C=C2\C(=O)c3ccc(C(=O)O)cc3C2=O)cc1	-7.4%	2µM*	-3.0%	3.16µM*	2.82µM*	?
O=C(CSc1oc(-c2ccco2)nc1S(=O)(=O)c1ccc(Cl)cc1)Nc1ccc(F)cc1	?	-5.9%	nt	nt	nt	?
CCOc1ccc2nc(N3CCCC(C(=O)Nc4ccc(OC)c(Cl)c4)C3)sc2c1 (stereo not given)	?	-9.2%	nt	nt	nt	?
CCN(C(=O)Cc1c(C(=O)O)[nH]c2ccccc12)c1ccc(OC)cc1	3.8%	-1.6%	-28.0%	?	nt	-1.9%
CN(c1ccccc1)c1ccc(/C=C(\C#N)c2nnc3n2CCCCC3)cc1[N+](=O)[O-]	?	14.1µM*	-2.7%	?	nt	1.1%
CC(=O)OCCCNc1cc(SCc2ccco2)c2nonc2c1[N+](=O)[O-]	7.08µM*[quencher]	7.94µM*	-19.3%	7.94µM*	7.94µM*	?
O=C(CSc1nnc(-c2cccs2)o1)N1CCCCC1	-3.2%	-4.3%	?	?	25.1µM*	-4.2%
COC(=O)c1ccccc1NC(=O)c1sc(=S)n(C)c1N	?	?	-9.7%	20µM*	22.4µM*	3.6%
COCCCNC(=S)NNC(=S)Nc1cccc(Cl)c1	?	?	-8.7%	4.47µM*	nt	17.5%
Cc1cccc2nc(COc3ccc(-c4ccccc4)cc3)cn12	-28.6%	?	?	6.0%	nt	-6.3%
O=C(Cn1c(=O)nc(-c2ccccc2)c2ccccc21)Nc1ccc(Cl)c(C(F)(F)F)c1	3.3%	10.0%	nt	nt	nt	-10.4%
CCOC(=O)c1cc(C)n(CC2CCC(C(=O)Nc3ccc(Cl)cc3)CC2)c1C (stereo not given)	-20.6%	-2.8%	nt	nt	nt	-3.0%
O=C(NC(=S)NNC(=O)c1ccccc1O)c1ccco1	-15.0%	?	7.08µM*	?	?	4.6%
COc1ccccc1/C=N/N1C(=O)C2C3C=CC(CC3)C2C1=O (stereo not given)	-8.6%	-6.2%	2.6%	7.08µM*	nt	0.9%
SMILES	Tau fluor cs	Tau fibril ThT	KDM4E inh	ALDH1A1 inh	HPGD inh	Tau fibril FP
CCOC(=O)C1CCC2(CC1)C(C#N)=C(N)Oc1n[nH]c(C)c12 (stereo not given)	0.7%	-8.2%	0.3%	-16.7%	1.4%	-5.2%
Cc1cc(O)c(C(C)C)cc1NC(=O)Nc1cccc2ccccc12	25.1µM*[quencher]	?	-24.7%	1.9%[13.5 µM]	-9.8%	18.4%
CCN1CCN(C(=O)c2ccc3c(c2)S(=O)(=O)c2ccccc2C3=O)CC1	-1.3%	2.5%	-12.4%	7.94µM*	nt	4.9%
COc1ccc(N(CC(=O)N2CCN(c3ccc(F)cc3)CC2)S(=O)(=O)c2c(C)nn(C)c2C)cc1	-11.1%	-5.3%	nt	nt	nt	2.4%
O=C(CN1C(=O)/C(=C2\SC(=S)N(C3CCS(=O)(=O)C3)C2=O)c2ccccc21)Nc1ccccc1 (stereo not given)	?	?	-6.2%	7.08µM*	-8.6%	9.8%
Cc1ccc2nc(SC(Cc3cc(Cl)ccc3Cl)C(=O)O)[nH]c2c1 (stereo not given)	-3.4%	0.7%	nt	nt	nt	3.3%
CCC(C(=O)Nc1ccc(OC)c(Cl)c1)c1ccccc1 (stereo not given)	?	0.2%	5.5%	-14.4%	-6.2%	-8.3%
COc1cc(OC)c([N+](=O)[O-])cc1/C=N/NC(=O)c1ccncc1	?	25.1µM*	-4.2%	?	nt	?
COc1ccc(CCC(=O)Nc2ccc(C)c([N+](=O)[O-])c2)cc1	-3.7%	-6.6%	3.0%	10µM*	12.6µM*	2.2%
O=C(Nc1nnc(SCc2ccc(F)cc2)s1)c1ccc2c(c1)C(=O)N(c1ccccc1Cl)C2=O	3.5%	5.2%	3.7%	1.26µM*	nt	-0.5%
O=C(COc1ccccc1F)OCc1cc(=O)n2nc(-c3cccs3)sc2n1	-11.5%	?	nt	nt	nt	-5.8%
Oc1ccc(Cl)cc1C=Nc1cnc2ccccc2c1	nt	nt	nt	-11.2%[13.5 µM]	?	nt
Oc1ccc(N2CCN(C(=S)NCCc3ccccc3)CC2)cc1	-26.8%	14.1µM*	-24.6%	11.2µM*	-13.4%	13.3%
O=C(CN1C=NS(=O)(=O)c2ccccc21)Nc1ccccc1F	-10.6%	-4.5%	nt	nt	nt	1.9%
Cc1ccccc1NC1=C/C(=N\S(=O)(=O)c2cccs2)c2ccccc2C1=O	?	8.91µM*	12.6%	?	-23.1%	-10.7%
CCN(CC)CCCC(C)n1c(-c2ccccc2)nc2c(NCc3ccccc3)nc(C)nc21 (stereo not given)	-11.0%	-10.9%	?	?	?	-2.1%
CC(C)CC(=O)NC(=S)Nc1sc2c(c1C(N)=O)CCC2	-10.2%	-5.9%	-14.1%	1.41µM*	nt	?
CCOC(=O)C1CCCN(C(=O)C2CCN(S(=O)(=O)c3c(C)noc3/C=C/c3ccc(C)cc3)CC2)C1 (stereo not given)	-5.1%	-1.5%	nt	nt	nt	?
COC(=O)c1ccc(C(=O)OC)c(NC(=O)CN(c2ccccc2)S(=O)(=O)N(C)C)c1	-29.6%	-21.2%	?	?	nt	-3.9%
C=CCOc1c(CNc2ccc(S(N)(=O)=O)cc2)cccc1OC	-1.2%	-3.9%	-11.5%	12.8%	-12.5%	6.3%
Cn1cccc1C(=O)NC(=O)COC(=O)c1ccccc1O	-2.3%	-10.7%	-0.4%	?	?	-0.1%
CC(=O)c1ccc(NC(=O)Cn2c(=O)c3cccn3c3ccccc32)cc1	?	-8.1%	nt	nt	nt	?

Screening results from PubChem.
